Compound activity: PubChem BioAssay, National Center for Advancing Translational Sciences (NCATS)
The entries come from a sample that favours hits as a whole.
LmPK inhibitor: inhibitors of Leishmania mexicana pyruvate kinase; purified LmPK, Kinase-Glo ATP luminescence, 1 h; Potency, µM (top dose mostly 57.5 µM), most hits filed as inhibitors; actives 0.37% (n = 290,000)
Target sequence (Q27686 whole entry, looked up): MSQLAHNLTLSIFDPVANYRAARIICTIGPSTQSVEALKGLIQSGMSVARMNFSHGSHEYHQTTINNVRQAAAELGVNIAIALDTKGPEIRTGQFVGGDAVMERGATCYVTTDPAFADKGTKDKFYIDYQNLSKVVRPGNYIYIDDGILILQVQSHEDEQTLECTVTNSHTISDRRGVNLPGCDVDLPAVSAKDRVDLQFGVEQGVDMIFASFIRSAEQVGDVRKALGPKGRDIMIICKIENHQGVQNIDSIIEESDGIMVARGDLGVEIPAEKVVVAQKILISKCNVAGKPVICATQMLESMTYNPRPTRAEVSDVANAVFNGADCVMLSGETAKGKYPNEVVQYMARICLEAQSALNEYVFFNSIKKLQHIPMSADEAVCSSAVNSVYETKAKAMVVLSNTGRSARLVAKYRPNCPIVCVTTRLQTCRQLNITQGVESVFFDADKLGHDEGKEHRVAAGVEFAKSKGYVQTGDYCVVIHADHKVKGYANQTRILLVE
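0.1 nM LmPK, 0.5 mM PEP, 0.1 mM ADP; 50 mM imidazole pH 7.2, 7 mM MgCl2, 50 mM KCl; 1 h RT. Kinase-Glo luminescence readout, normalized to no-enzyme (full inhibition) and uninhibited wells.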
RE007 growth inh: less growth of the S. pombe RE007 Vpr strain; S. pombe RE007 Vpr strain, BacTiter-Glo ATP luminescence, 24 h; Potency, µM (series often up to 92.2 µM), most hits filed as inhibitors; actives 0.21% (n = 360,000); AID 651644; active = well fitted falling curve with a large enough effect; inconclusive = small, poorly fitted or top-dose-only effect; inactive = no such curve, though single readings can be large or run the other way; note: nearly all actives have a fitted effect of over 50% in size
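Fission yeast RE007 carrying one integrated HIV-1 vpr copy, seeded at OD 0.01 in PMG+AL medium with 23 nL pinned compound. Grown 24 h at 30 degrees; viability read by BacTiter-Glo luminescence after 5 min.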
Cycloheximide cs: counter-screen hit for Shiga toxin inhibitors, cycloheximide; actives 12% (n = 300,000); max response, %; cell reporter, cycloheximide protein synthesis inhibition counterscreen; in the data active = max response mostly above about 13%, no sharp cut-off; inactive = mostly below about 14%; note: read at 38.3 µM for the half of the compounds with a filed dose
Shiga toxin inh: blocks Shiga toxin action in Vero cells; inhibition, % at 38.7 µM; Vero cells, Shiga toxin protein synthesis inhibition reporter; actives 9.2% (n = 290,000); in the data active = inhibition mostly above about 28%, no sharp cut-off; inactive = mostly below about 43%
Giardia FBPA inh: Giardia lamblia aldolase inhibition | purified Giardia FBPA | Potency, µM (doses to about 59.6 µM), usual class: inhibitors | actives 0.71% (n = 290,000) | AID 2451; note: nearly all actives have a fitted effect of over 55% in size
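Giardia FBPA (40 nM reagent) was preincubated 10 min at RT with compound (up to 57.5 uM final), then substrate plus GAPDH/TPI/NAD/arsenate coupling system with diaphorase/resazurin was added; resorufin fluorescence (525/598 nm) was read after 20 min.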
TbPYK inhibitor: T. brucei pyruvate kinase inhibition; Q57TT1; TbPYK enzyme, Kinase-Glo Plus ATP luminescence, 45 min; Potency, µM (titrated, usually from 76.8 µM), usual class: inhibitors; actives 0.12% (n = 410,000); note: nearly all actives have a fitted effect of over 50% in size
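Readout: single end-point luminescence (Kinase-Glo Plus, 10 min). Reaction conditions were TbPYK/substrate plus 130 uM ADP, 45 min at RT, pH 7.2 TEA buffer. No-enzyme wells served as controls, and data were normalized before concentration-response fitting.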
Hits are given with their value; – = inactive; ? = inconclusive; · = not tested or not shown; [ ] = remark or other dose. Unless noted, calls come from the whole dose curve; as a rule, active = well fitted curve in the direction sought with a large enough effect; inconclusive = small, poorly fitted or top-dose-only effect, or another doubt; inactive = no such curve, though single readings can be large; an effect the other way counts as inactive or inconclusive.

SMILES	LmPK inhibitor	RE007 growth inh	Cycloheximide cs	Shiga toxin inh	Giardia FBPA inh	TbPYK inhibitor
CSc1nnc(-c2sccc2-n2cccc2)o1	–	–	–	–	–	–
COC1=C2C[C@@H](C)C[C@H](OC)[C@H](O)[C@@H](C)/C=C(\C)[C@H](OC(N)=O)[C@@H](OC)/C=C\C=C(/C)C(=O)NC(=CC1=O)C2=O	·	·	–	–	3.54µM	·
COc1ccc(-c2cc(=O)c3cc(OC)ccc3o2)cc1	–	–	–	66	–	–
COc1ccc(CCN(C)C2CC(=O)N(c3ccccc3)C2=O)cc1OC (stereo not drawn)	–	6.3µM	–	–	–	–
CCc1nc2c(OCCOc3ccc(F)cc3)cccn2c1N(C=O)Cc1ccccc1	·	–	·	·	·	–
Cc1ccc(C(=O)C=CC=Cc2ccccc2)cc1	·	–	·	·	·	–
C=CCNc1oc(-c2ccc(Cl)cc2)nc1C#N	·	·	·	·	·	–
c1ccc(-c2cc3n(c2)CCc2ccccc2-3)cc1	–	–	15	49	–	–
NNc1nc(Nc2ccccc2)nc(N2CCCCC2)n1	–	–	–	–	–	–
COc1ccccc1NC1=C(N2CCCCC2)C(=O)c2ccccc2C1=O	–	?	23	–	?	–
CC(=O)O[C@@H]1C(=O)O[C@H]2[C@@H]1OC(=O)[C@@H]2OC(C)=O	·	·	·	·	·	–
COc1ccc(C2CC(c3c(-c4ccccc4)c4cc(Cl)ccc4[nH]c3=O)=NN2S(C)(=O)=O)cc1 (stereo not drawn)	–	–	–	–	–	–
O=C(CN1C(=O)C2CC=CCC2C1=O)Nc1ccc(F)cc1F (stereo not drawn)	·	–	·	·	·	–
CCSc1nnc(-c2ccccc2N)c(=O)[nH]1	–	–	24	53	–	–
CCOC(=O)N1CCN(C(=O)c2ccc3oc(CCCc4ccccc4)nc3c2)CC1	–	–	39	81	·	–
CCCCOc1ccc(C(=O)Nc2cc(C)c(OCC(=O)N3CCOCC3)c(C)c2)cc1	–	–	22	–	–	–
Cc1cc(O)c(NC(=O)c2ccco2)cc1C	–	?	57.4	99.4	–	–
O=C1CCCN1CCCNc1nc(NCc2cccs2)nc2ccsc12	·	?	·	·	·	–
CC(C)(C)C(=O)NC(=S)Nc1ccccc1F	–	–	26	–	–	–
Cc1cc(C)c2c(CN3CCC(C)CC3)cc(=O)oc2c1	–	–	38	61	–	–
O=C(Nc1cnc2ccccc2c1)N1CCCCC1	–	–	51	82	–	–
COc1ccc(-c2cc(C(F)(F)F)n3ncc(-c4ccccc4)c3n2)cc1	·	·	·	·	·	–
CSc1ccc(CN(C)CC(=O)Nc2ccc(C)cc2Br)cc1	–	–	–	–	–	–
COc1cccc(/C=N/Nc2nc3ccccc3n3cnnc23)c1	–	–	–	–	–	–
COc1ccc(N/N=C(C)/C(=N/O)C(=O)Nc2ccccc2)cc1	?	?	29	74	–	–
SMILES	LmPK inhibitor	RE007 growth inh	Cycloheximide cs	Shiga toxin inh	Giardia FBPA inh	TbPYK inhibitor
CCOc1ccccc1NC(=O)c1cnn2c(C(F)F)cc(-c3ccccc3)nc12	·	·	·	·	·	–
C[C@H](O)[C@@H]1C(=O)N2CCc3c([nH]c4ccccc34)[C@@H]2C[C@@H]1N(C)Cc1ccc2c(c1)OCO2	·	–	·	·	·	–
C=C(C(C)=O)C(O)c1ccccc1 (stereo not drawn)	·	·	·	·	–	·
Cc1ccc(N2C(=N)/C(=C3/Nc4ccccc4S3)C(c3ccccc3)C2=O)cc1 (stereo not drawn)	–	–	43.8	62.0	–	–
N=C1/C(=C/c2ccc(-c3cccc(C(=O)O)c3)o2)C(=O)N=C2SC(CC(=O)N3CCOCC3)=NN12	–	–	24.8	–	–	–
CCCCN(CC)CCNc1ncnc2onc(-c3ccc(Cl)cc3)c12	·	·	·	·	·	–
COc1cc(C=C2C(=O)NC(=O)NC2=O)ccc1OS(=O)(=O)c1ccccc1[N+](=O)[O-]	–	–	–	57.4	–	–
CC1(C)CC(=O)c2c(O)cc(OCc3ccc(Br)cc3)cc2O1	–	–	48.6	69.6	–	–
Cc1cc(CNC(=O)C2CCC(=O)N(Cc3ccccc3F)C2)on1 (stereo not drawn)	–	–	–	–	–	–
O=C(Nc1ccc(F)cc1F)c1csc(-c2ccncc2)n1	–	–	27	–	–	–
CNc1oc(-c2cccc3ccccc23)nc1C#N	–	–	–	–	–	–
COc1ccccc1C(CC(=O)c1ccccc1)CC(=O)c1ccccc1	–	–	–	–	–	–
C=CCN1c2ccccc2[C@]23C[C@@H](C(=O)OC)N(C(=O)COCc4ccccc4)C2=NC(C(=O)OC)=C(C(=O)OC)[C@H]13	–[11.5 µM]	·	·	·	–[12.9 µM]	·
COc1cc(NC(=O)Cc2c(C(=O)O)c(C)cn2C)cc(OC)c1	·	·	·	·	·	–
Clc1ccc(-n2ncc3c(N4CCCC4)ncnc32)cc1	–	–	77.0	120.4	–	–
CCCCOc1ccc(C(=O)OCC(=O)N2CCCCCC2)cc1	·	–	·	·	·	–
O=S(=O)(NCc1ccco1)c1ccc2c(c1)Cc1ccccc1-2	–	–	48	41	–	–
CCSc1nnc(NC(=O)CC(C)C)s1	–	–	18.4	–	–	–
COc1ccc(OC)c(/C=C/C(=O)Nc2ccc3c(c2)CCC3)c1	–	–	–	–	–	–
CC(=O)Nc1ccc(C2=NN(c3ccccc3)C(c3cccs3)C2)cc1 (stereo not drawn)	–	–	70	88	–	–
CC1(C)CC(NC(=O)COc2ccccc2Cl)CC(C)(C)N1	–	–	28.0	95.1	–	–
O=C(NC1CC1)c1cccc(NC(=O)C2CCCCC2)c1	·	–	·	·	·	–
CN(Cc1cccnc1)Cc1cn(C)nc1-c1ccc(Oc2ccccc2)cc1	–	–	–	–	–	–
COc1ccccc1N=Nc1ccc(O)c2ncccc12	–	?	61.6	90.3	?	–
Oc1ccc(/C=N/NC(=S)Nc2cccnc2)cc1O	–	–	–	–	?	–
SMILES	LmPK inhibitor	RE007 growth inh	Cycloheximide cs	Shiga toxin inh	Giardia FBPA inh	TbPYK inhibitor
O=C(Nc1ccccc1C(F)(F)F)c1cc(-c2ccccc2O)on1	–	–	37	83	–	–
Cc1[nH]n(-c2ccccc2)c(=O)c1C=Nc1cccc2cccnc12	–	–	–	–	–	–
CCCn1c(SCC(=O)NC2CC2)nnc1-c1cccs1	–	–	–	–	·	–
Cc1ccc(C[C@@H](NS(=O)(=O)c2ccc(C(=O)O)cc2)C(=O)O)cc1	·	·	–	–	–	·
Cc1cc(C)cc(NC(=O)c2cc(S(=O)(=O)NCc3ccco3)ccc2F)c1	–	–	15	–	–	–
Cc1ccc(S(=O)(=O)Nc2nc(C)c(C(=O)NN)s2)cc1	–	–	20	54	–	–
FC(F)(F)c1cccc(N2CCN(c3ncnc4c3nc3n4CCCC3)CC2)c1	·	·	·	·	·	–
N#CCCN/N=C(\Cc1nc2ccccc2[nH]1)c1ccccc1	–	–	–	–	–	–
COc1ccc(NC(=O)CSc2nnc(-c3ccncc3)o2)c([N+](=O)[O-])c1	–	–	–	–	–	–
Cc1ccc2c(c1)c1c3n2CCN(C(=O)CCl)C3CCC1 (stereo not drawn)	–	–	9.8	–	–	–
CCn1c(SCC(=O)c2ccc(Cl)cc2)nnc1-c1ccoc1C	–	–	33	17	–	–
N#CC1=C(N)Oc2c(c(=O)sc3ccccc23)C1c1ccncc1 (stereo not drawn)	–	–	20	–	–	–
Cn1c(SCc2ccc(F)cc2)nnc1-c1ccccn1	–	–	39	116	–	–
CCOC(=O)C1=CCN(S(=O)(=O)c2ccccc2Cl)C1c1cccc(Br)c1 (stereo not drawn)	·	–	·	·	·	–
